{"source": "PubChem BioAssay (Tox21)", "note": "Results filed as inconclusive are left out. Values without a mark were called inactive. The call rests on the fitted dose curve; in most records, active means well fitted activation curve with a large enough effect in the signal ratio in the repeat runs (not every such curve was filed as active); inconclusive means weak or mixed curves; inactive means flat fitted curve, though single readings scatter; the % refers to the signal ratio. On the % scale 0 is the no-effect control and ±100 the full control effect.", "data": [{"experiment": "qHTS assay to identify small molecule agonists of H2AX (AID 1224845)", "conditions": "CHO-K1 phospho-H2AX Ser139 HTRF, 3 h; series mostly up to 154 µM; activation (H2AX phosphorylation): at the top concentration", "description": "National Center for Advancing Translational Sciences [NCATS]\nNIH Chemical Genomics Center [NCGC]\nU.S. Environmental Protection Agency [EPA]\nNational Institutes of Environmental Health Sciences [NIEHS]\nNational Toxicology Program [NTP]\nU.S. Food and Drug Administration [FDA]\nHTRF phospho-H2AX (Ser139) assay (Cisbio Bioassays, US) enables the quantitative detection of the histone variant H2AX when phosphorylated on serine 139. When double-stranded DNA breaks, either by ionizing radiation or endogenous physiological processes, H2AX becomes phosphorylated at Ser139. This phospho-Ser139 serves as a sensitive biomarker for the detection of such breaks, localizing the site of DNA repair. So, HTRF phospho-H2AX Ser139 is a pertinent assay to study genome stability, the cell cycle, DNA repair, and it serves as a biomarker for cancer, and to understand aging. Wild type CHO-K1 cells were used to identify the inducers of Phospho-H2AX Ser 139 from the Tox21 10K compound collections.\nTox21 Assay Protocol Summary:\nThe CHO-K1 cells suspended in culture medium containing 10% FBS were dispensed at 1000 cells/ 3 ul/well in 1536-well white wall/solid bottom plates (Greiner Bio-One North America, NC) using a Multidrop Combi (Thermo Fisher Scientific Inc., Waltham, MA). After the assay plates were incubated at 37C overnight, 23 nl of compounds at 15 concentrations (from 5-48 columns) or positive control (from 1 to 4 columns) were transferred to the assay plates using a Pintool station (Wako, San Diego, CA) into each well resulting in a final DMSO concentration of 0.76%. After 3hr incubation at 37C, 1 uL/well Supplemented Lysis buffer (diluted 100 fold blocking reagent in lysis buffer) (HTRF Phospho-H2A.X (S139) Assay kit from Cisbio US Inc., Bedford, MA) was added using a Flying Reagent Dispenser (FRD) (Aurora Discovery, CA). After 10sec spin at 1000 rpm in a plate centrifuge, the assay plates were incubated at room temperature for 30 min. Then followed by the addition of 1 uL/well detection buffer (containing a mixture of two antibodies, one labeled with cryptate, Anti pH2AX (S139)-K and another labeled with d2, Anti H2AX-d2) using FRD. After incubation at room temperature for 24 hr, the time resolved fluorescence at excitation 320 nm and emissions at 665 nm and 620 nm was measured using an Envision plate reader (PerkinElmer, Waltham, MA).", "values": [{"smiles": "C=C(C)c1cccc(C(C)(C)N=C=O)c1", "activation (H2AX phosphorylation)": "-2.6%"}, {"smiles": "CC(CO)(CO)CO", "activation (H2AX phosphorylation)": "-0.156%"}, {"smiles": "CCCCOCC(C)O", "note": "(stereo not given)", "activation (H2AX phosphorylation)": "0.944%"}, {"smiles": "Cc1c(C(=O)c2c[nH]n(C)c2=O)ccc(S(C)(=O)=O)c1C1=NOCC1", "activation (H2AX phosphorylation)": "-0.952% [at 70.9 µM]"}, {"smiles": "O=Cc1ccccc1Cl", "activation (H2AX phosphorylation)": "-1.81%"}, {"smiles": "O=C(Cl)c1ccccc1[N+](=O)[O-]", "activation (H2AX phosphorylation)": "-0.144%"}, {"smiles": "CC(N)CCCC(C)(C)O", "note": "(stereo not given)", "activation (H2AX phosphorylation)": "-1.21% [at 70.9 µM]"}, {"smiles": "C=CCCCC", "activation (H2AX phosphorylation)": "-2.41%"}, {"smiles": "Cc1ccccc1C(N)=O", "activation (H2AX phosphorylation)": "-2.64%"}, {"smiles": "CC1=C(C(=O)O)N2C(=O)[C@@H](NC(=O)[C@H](N)C3=CCC=CC3)[C@H]2SC1", "activation (H2AX phosphorylation)": "1.28% [at 70.9 µM]"}, {"smiles": "C=CC(=O)CCCCC", "activation (H2AX phosphorylation)": "1.06%"}, {"smiles": "Cn1c(=O)c2c(ncn2CCO)n(C)c1=O", "activation (H2AX phosphorylation)": "0.539% [at 70.9 µM]"}, {"smiles": "CO[Si](CCCn1c(=O)n(CCC[Si](OC)(OC)OC)c(=O)n(CCC[Si](OC)(OC)OC)c1=O)(OC)OC", "activation (H2AX phosphorylation)": "-0.0682% [at 70.9 µM]"}, {"smiles": "CC(=O)c1cc(C)oc1C", "activation (H2AX phosphorylation)": "-2.63%"}, {"smiles": "O=C(O)CSCC(=O)NC1CCSC1=O", "note": "(stereo not given)", "activation (H2AX phosphorylation)": "-1.81% [at 70.9 µM]"}, {"smiles": "C/C(=C1\\CCOC(=O)S1)N(C=O)Cc1cnc(C)nc1N", "activation (H2AX phosphorylation)": "0.19% [at 70.9 µM]"}, {"smiles": "CCCC(=O)OCCC(C)CCC=C(C)C", "note": "(stereo not given)", "activation (H2AX phosphorylation)": "-0.213%"}, {"smiles": "O=C1c2ccccc2C(=O)c2cc(Cl)ccc21", "activation (H2AX phosphorylation)": "2.59% [at 14 µM]"}, {"smiles": "CCN1CCCC1CN", "note": "(stereo not given)", "activation (H2AX phosphorylation)": "-4.15% [at 70.9 µM]"}, {"smiles": "C=C(C)[C@@H]1CC=C(C)C(=O)C1", "activation (H2AX phosphorylation)": "1.15%"}, {"smiles": "COC(=O)/C=C\\C(=O)O", "activation (H2AX phosphorylation)": "-0.43%"}, {"smiles": "CC(=O)O[C@H]1C[C@@H]2CC[C@@]1(C)C2(C)C", "activation (H2AX phosphorylation)": "-1.91%"}, {"smiles": "CCC(C)C(C)=O", "note": "(stereo not given)", "activation (H2AX phosphorylation)": "1.65%"}, {"smiles": "C=Cc1ccc(C(C)(C)C)cc1", "activation (H2AX phosphorylation)": "-0.729%"}, {"smiles": "CCC(C(=O)OCCN1CCOC(c2ccccc2)C1C)c1ccccc1", "note": "(stereo not given)", "activation (H2AX phosphorylation)": "-5.58% [at 70.9 µM]"}, {"smiles": "CC(C)=CCC[C@@](C)(O)[C@H]1CC=C(C)CC1", "activation (H2AX phosphorylation)": "-1.14% [at 70.9 µM]"}, {"smiles": "CC1CCc2c(N3CCC(O)CC3)c(F)cc3c(=O)c(C(=O)O)cn1c23", "note": "(stereo not given)", "activation (H2AX phosphorylation)": "-2.71% [at 70.9 µM]"}, {"smiles": "c1ccc(B(c2ccccc2)c2ccccc2)cc1", "activation (H2AX phosphorylation)": "-0.245%"}, {"smiles": "CCCCOCCOC(=O)COc1ccc(Cl)cc1Cl", "activation (H2AX phosphorylation)": "-1.75%"}, {"smiles": "C=CC/C=C/C", "activation (H2AX phosphorylation)": "-4.04%"}, {"smiles": "CCCC(=O)Nc1ccc(OCC(O)CNC(C)C)c(C(C)=O)c1", "note": "(stereo not given)", "activation (H2AX phosphorylation)": "0.754% [at 70.9 µM]"}, {"smiles": "COc1c2occc2c(OC)c2c(=O)cc(C)oc12", "activation (H2AX phosphorylation)": "-2.54% [at 70.9 µM]"}, {"smiles": "CC(C)OC(=O)CCC(=O)OC(C)C", "activation (H2AX phosphorylation)": "-0.53%"}, {"smiles": "CC1(C)O[C@H]2CC(=O)OC[C@]23[C@H]2CC[C@@]4(C)[C@H](c5ccoc5)OC(=O)[C@H]5O[C@]54[C@]2(C)C(=O)C[C@@H]13", "activation (H2AX phosphorylation)": "-0.378% [at 70.9 µM]"}, {"smiles": "C#CCN[C@@H]1CCc2ccccc21", "activation (H2AX phosphorylation)": "-1.19% [at 70.9 µM]"}, {"smiles": "CO[C@@]1(NC(=O)Cc2cccs2)C(=O)N2C(C(=O)O)=C(COC(N)=O)CS[C@@H]21", "activation (H2AX phosphorylation)": "-0.322% [at 70.9 µM]"}, {"smiles": "CC(=O)CCc1ccc(OC(C)=O)cc1", "activation (H2AX phosphorylation)": "-0.353%"}, {"smiles": "CSc1cnccn1", "activation (H2AX phosphorylation)": "-0.846%"}, {"smiles": "CCC(=O)Oc1ccc2c(c1)CC[C@@H]1[C@@H]2CC[C@@]2(C)[C@H]1C[C@@H](OC(=O)CC)[C@@H]2OC(=O)CC", "activation (H2AX phosphorylation)": "-2.37% [at 70.9 µM]"}, {"smiles": "CC(C)C[C@@H]1[C@H](c2ccccc2)OC(=O)N1CCCN1CCCCCC1", "activation (H2AX phosphorylation)": "-2.52% [at 70.9 µM]"}]}]}
